# Test system: HepG2
# Experiment: GSK_TCMDC: Percent inhibition of human HepG2 cell line. Test compounds present at 10uM.
# Type: functional
row,SMILES,Inhibition [%]
1,Fc1cccc(C=NNc2ccnc3cc(Cl)ccc23)c1,6
2,Cl.c1ccc2c(NCCCCCCCCCNc3ccnc4ccccc34)ccnc2c1,57
3,CC(C)CNCc1cccc(-c2cccc(CNCCCN3CCN(C)CC3)c2)c1.O=C(O)C(F)(F)F,5
4,COc1ccc(CCN(C)CCCCNC(=O)c2ccc(NC(=O)c3ccc(Cl)cc3)cc2)c(OC)c1,12

# Reference: ChEMBL document CHEMBL1157539, “Thousands of chemical starting points for antimalarial lead identification” (Nature, 2010)
